Laboratory results reported in PubChem BioAssay (Tox21).
Results filed as inconclusive are left out. Calls of active or inactive are those of the source. Calls come from the whole dose curve; as a rule, active = well fitted cell-killing curve with a large enough effect in the repeat runs; inconclusive = weak or mixed curves, or effect the other way; inactive = no such curve, though single readings can be large or run the other way.

Experiment: qHTS assay for small molecule activators of the heat shock response signaling pathway - cell viability counter screen (AID 743209); note: nearly all actives have a fitted effect of over 50% in size
Conditions: HSE-bla HeLa viability, CellTiter-Glo luminescence, 5 h; series mostly up to 62.6 µM; activity change, negative = cytotoxicity: at the top concentration
Excerpt: U.S. Tox21 Program National Center for Advancing Translational Sciences [NCATS] NIH Chemical Genomics Center [NCGC] U.S. Environmental Protection Agency [EPA] National Institutes of Environmental Health Sciences [NIEHS] National Toxicology Program [NTP] U.S. Food and Drug Administration [FDA] Tox21 Assay Overview: Various chemicals, environmental and physiological stress conditions may lead to the activation of heat shock response/ unfolded protein response (HSR/UPR). There are three heat shock transcription factors (HSFs) (HSF-1, -2, and -4) mediating transcriptional regulation of the human HSR. To identify the compounds that activate HSR signaling, HSE-bla HeLa cell line (Invitrogen, Carlsbad, CA, USA) containing a beta-lactamase reporter gene under the control of the heat shock response elements was used to screen Tox21 10K compound library. The cytotoxicity of the Tox21 compound library against the HSE-bla HeLa cell line was tested in parallel by measuring the cell viability using CellTiter-Glo assay (Promega, Madison, WI) in the same wells.
Tox21 Assay Protocol Summary: The CellSensor HSE-bla HeLa cells (Invitrogen, Carlsbad, CA, USA) were dispensed at 1500 cells/6uL/well into 1536-well black wall/clear bottom plates using a Multidrop combi (Thermo Fisher Scientific, Waltham, MA) dispenser. After the assay plates were incubated at 37 C and 5% CO2 overnight, 23 nL of compounds dissolved in DMSO, positive controls or DMSO only was transferred to the assay plate by a Pintool station (Kalypsys, San Diego, CA). The plates were incubated at 37 C for 5 h. After 1 uL of LiveBLAzerTM B/G FRET substrate was added using a Flying Reagent Dispenser (FRD, Beckman Coulter, Indianapolis, IN, USA), the plates were incubated at room temperature for 2.5 h, and fluorescence intensity was measured by an Envision plate reader (PerkinElmer, Shelton, CT). For cell viability readout that measures cytotoxicity, 3 ul/well of CellTiter-Glo reagent was added into the assay plates using a FRD. After 30 min incubation at room temperature, the luminescence intensity in the plates was measured using a ViewLux (PerkinElmer) plate reader.
% is set by controls: 0 for no effect and ±100 for the full control effect.

| SMILES | activity change, negative = cytotoxicity |
| --- | --- |
| CN[C@@H]1[C@H](O)[C@H](NC)[C@H]2O[C@@]3(O)C(=O)C[C@@H](C)O[C@H]3O[C@@H]2[C@H]1O | -5.26% (inactive) |
| Cc1ccccc1C | 6.46% [at 81.1 µM] (inactive) |
| CC(C)c1ccccc1O | 3.77% (inactive) |
| O=P(O)(O)OCC(O)CO (stereo not given) | -26.1% (inactive) |
| CCCCOC(=O)[C@@H](C)Oc1ccc(Oc2ccc(C(F)(F)F)cn2)cc1 | -5.08% [at 81.1 µM] (inactive) |
| Cc1cc(O)c2c(c1)C(=O)c1cccc(O)c1C2=O | -9.46% (inactive) |
| O=C(O)c1ccc(OCCN2CCCCC2)cc1 | 8.27% (inactive) |
| O=C1NC2NC(=O)NC2N1 (stereo not given) | 4.59% (inactive) |
| CC(C)COC(=O)/C=C/c1ccccc1 | -0.264% (inactive) |
| O=C(O)CCNC(=O)c1ccccc1 | 3.03% (inactive) |
| CC(Cl)COP(=O)(OCC(C)Cl)OCC(C)Cl (stereo not given) | -2.13% (inactive) |
| C[CH2][Ge]([Cl])([CH2]C)[CH2]C | -6.34% [at 81.1 µM] (inactive) |
| C=C(C)[C@@H]1CC[C@@H](C)C[C@@H]1O | 5.86% (inactive) |
| C=CCOCC(O)CCl (stereo not given) | 4.03% (inactive) |
| CC(C)COC(=O)COc1ccc(Cl)cc1Cl | 3.15% (inactive) |
| CCCCCCCCOC(C)=O | 0.992% (inactive) |
| NS(=O)(=O)c1ccc(Cl)c(S(N)(=O)=O)c1 | 6.66% (inactive) |
| CCCCCCCCCCCCC | -5.49% (inactive) |
| O=C(O)C(=O)Nc1cccc(-c2nn[nH]n2)c1 | -3.81% (inactive) |
| Nc1nc(=O)n([C@@H]2O[C@H](CO)[C@@H](O)[C@@H]2F)cc1I | 14.6% (inactive) |

| SMILES | activity change, negative = cytotoxicity |
| --- | --- |
| C=C[Si](C)(C)O[Si](C)(C)C=C | 2.79% (inactive) |
| CCCOC(=O)CCCCC(=O)OCCC | 9.02% (inactive) |
| O=C(c1ccc2c(c1)C(=O)OC2=O)c1ccc2c(c1)C(=O)OC2=O | -7.3% (inactive) |
| C1CCN2C[C@@H]3C[C@@H](CN4CCCC[C@@H]34)[C@H]2C1 | -1.37% (inactive) |
| NC(=O)NNC(N)=O | 1.01% (inactive) |
| COc1cc2c(Nc3ccc(Br)cc3F)ncnc2cc1OCC1CCN(C)CC1 | -5.74% (inactive) |
| CCCOCCOCCOCCO | -7.17% (inactive) |
| COCCOCCOCCOC | 0.237% (inactive) |
| O=S(=O)(O)c1cc(O)ccc1O | 7.13% (inactive) |
| Cc1cccc(C(=O)O)c1[N+](=O)[O-] | 3.18% (inactive) |
| O=C(O)Cc1cccc(-c2cc(CCCCCCc3ccc(O[C@H]4O[C@H](CO)[C@@H](O)[C@H](O)[C@@H]4O)c(-c4cccc(CC(=O)O)c4)c3)ccc2O[C@H]2O[C@H](CO)[C@@H](O)[C@H](O)[C@@H]2O)c1 | -0.941% [at 0.55 µM] (inactive) |
| CC(=O)OC(C)(C)Cc1ccccc1 | 1.28% (inactive) |
| Cc1c(C(C)C)c(=O)n(-c2ccccc2)n1C | 10.9% (inactive) |
| OC[C@@H](O)[C@H](O)[C@@H](O)[C@@H](O)CO | -1.15% (inactive) |
| CC(=O)OCC(=O)[C@@]1(O)[C@H](OC(C)=O)C[C@H]2[C@@H]3CCC4=CC(=O)C=C[C@]4(C)[C@@]3(F)[C@@H](O)C[C@@]21C | -2.18% (inactive) |
| Cc1cccc(NC(=S)N(C)C)c1 | -3.13% (inactive) |
| COCC(=O)Nc1c(I)c(C(=O)NCC(O)CO)c(I)c(C(=O)N(C)CC(O)CO)c1I (stereo not given) | -13.3% (inactive) |
| CCCCC(=O)N(C)C | 13.6% (inactive) |
| O=c1cc(O)c(Cl)c[nH]1 | 20% (inactive) |
| CCCO | 1.22% (inactive) |
